Rows were chosen to be rich in hits. Some 19% of all compounds tested hit in one or more screens of this group.
HT1080NT lethal: qHTS for induction of synthetic lethality in tumor cells producing 2HG: qHTS for the HT-1080-NT fibrosarcoma cell line; AID 686970, 2013; Potency, µM (highest dose often 46.1 µM), for the others: at the highest dose activity, negative = less viability, usual class: cytotoxic; HT-1080-NT fibrosarcoma viability, CellTiter-Glo ATP luminescence, 48 h; 360,000 compounds, 1.6% hits;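 also: NT is the 2HG producing partner of a matched IDH1 knockdown line; 0% = DMSO-treated cells and -100% = media-only wells without cells; nearly all actives have a fitted effect of over 55% in size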
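Toxicity toward the 2HG-producing NT line was scored as %Activity, normalised to DMSO and no-cell wells, from CellTiter-Glo luminescence after 48 hours' treatment.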
KB-V1 cytotox: qHTS assay for MDR1-selective chemotherapeutics: Primary screen using the drug-selected MDR subline cells KB-V1. KB-V1 MDR cells viability, CellTiter-Glo, 72 h. 400,000 compounds, 3.4% hits. AID 1347076, 2019. Potency, µM (titrated, usually from 46.1 µM), usual class: cytotoxic; also: nearly all actives have a fitted effect of over 60% in size
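Drug-selected KB-V1 cells, grown in DMEM lacking phenol red with 10% FBS, receive compound titrations; after three days at 37 degrees C, surviving cell ATP is quantified by CellTiter-Glo luminescence and responses normalized and curve-fitted.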
TDP1 cell CPT: qHTS for Inhibitors of human tyrosyl-DNA phosphodiesterase 1 (TDP1): qHTS in cells in presence of CPT; chicken DT40 Tdp1-/-;hTDP1 cells + 20 nM CPT, ATP luminescence, 48 h; Potency, µM (series often up to 46.2 µM), inactives show at the top dose activity change, negative = growth inhibition, usual class: inhibitors; 420,000 compounds, 12% hits; AID 686979, 2013; also: nearly all actives have a fitted effect of over 55% in size
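Chicken DT40 Tdp1-/- cells complemented with human TDP1, 400 cells/well, exposed to compounds plus 20 nM camptothecin for at least 48 h at 37 C; viability read as ATP content by CellTiter-Glo luminescence.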
DT40 TDP1 no CPT: qHTS for Inhibitors of human tyrosyl-DNA phosphodiesterase 1 (TDP1): qHTS in cells in absence of CPT | Potency, µM (highest dose often 46.2 µM), for the others: at the highest dose activity change, negative = growth inhibition, most hits filed as inhibitors | DT40 Tdp1-/- hTDP1 cells, no CPT, ATP luminescence, 48 h | 420,000 compounds, 15% hits | AID 686978, 2013; also: nearly all actives have a fitted effect of over 55% in size
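DT40 Tdp1-/-;hTDP1 cells, no CPT (DMSO vehicle only), 400 cells/well; compounds pin-transferred; ≥48 hr, 37 °C; CellTiter-Glo 30 min RT dark, luminescence read.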
HT1080 IDH1KD tx: qHTS for induction of synthetic lethality in tumor cells producing 2HG: qHTS for the HT-1080-IDH1KD cell line | AID 686971, 2013 | Potency, µM (top dose mostly 46.1 µM), for inactives: top-dose activity, negative = toxicity, hits mostly cytotoxic | 360,000 compounds, 2% hits | HT-1080 IDH1 knockdown viability, ATP luminescence, 48 h;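 also: 0% = DMSO wells and -100% = cell-free medium wells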
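Assay cells: HT-1080 with IDH1 knockdown, 750 per well, RPMI/5% FBS. Exposure: 48 h at 37 °C following 2 h pre-incubation. Read: CellTiter-Glo luminescence; fitted concentration-response, curve class assigned.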
KB-3-1 cytotox: qHTS assay for MDR1-selective chemotherapeutics: Primary screen using the parental adenocarcinoma cell KB-3-1 | KB-3-1 viability, CellTiter-Glo ATP luminescence, 72 h | Potency, µM (titrated, usually from 46.1 µM), usual class: cytotoxic | 400,000 compounds, 1.4% hits; also: nearly all actives have a fitted effect of over 60% in size
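Cytotoxicity in the drug-sensitive parental line KB-3-1 was scored as loss of CellTiter-Glo luminescence following 72 h incubation with compound. Values come from curve fitting of normalized concentration-response data.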
Numbers without * were called inactive; i = inactive; ? = inconclusive; · = no result given. Calls follow the shape of the dose curve; as a rule, active = well fitted curve in the direction sought with a large enough effect; inconclusive = small, poorly fitted or top-dose-only effect, or another doubt; inactive = no such curve, though single readings can be large; an effect the other way counts as inactive or inconclusive. Unless noted, % is scaled to controls: 0 for no effect and ±100 for the full control effect; potency is read from the fitted curve at half-maximal effect.

SMILES | HT1080NT lethal | KB-V1 cytotox | TDP1 cell CPT | DT40 TDP1 no CPT | HT1080 IDH1KD tx | KB-3-1 cytotox
COc1ccccc1C(=O)N(Cc1ccccc1)c1ccc(C)cc1 | -2% | ? | 15µM* | ? | -4% | ?
COc1ccc(-n2c(=S)[nH]c3cc(C(=O)Nc4ccc(F)cc4)ccc3c2=O)c(OC)c1 | -12% | i | 16µM* | ? | -25% | ?
O=C(c1cccs1)N1CCC(Cc2ccccc2)CC1 | 7% | i | 7% | ? | 8% | i
Cc1nn(-c2ccccc2)c(N)c1Sc1ccc([N+](=O)[O-])cc1 | -1% | ? | ? | 15µM* | -11% | ?
COc1ccccc1N1CCN(C(=O)C2CCN(S(=O)(=O)c3ccccc3)CC2)CC1 | 3% | i | -18% | -19% | -1% | i
COc1ccc(/C(N)=N/OC(=O)CCCN2C(=O)c3ccccc3C2=O)cc1OC | 13% | i | -18% | -19% | -1% | i
COc1ccc(S(=O)(=O)N2CCc3ccccc32)cc1[N+](=O)[O-] | -3% | i | 23µM* | ? | -11% | ?
CCN1CCN(C(c2cccnc2)c2c(NC(=O)c3ccco3)sc(C)c2C)CC1 (stereo not given) | -1% | i | 16µM* | 23µM* | 0% | i
COc1ccc(Cn2c(-c3ccccc3)nc3c(c(=O)c4ccccc4n3C)c2=O)cc1 | 5% | i | ? | ? | 9% | i
CCOC(=O)C1(CCCc2ccccc2)CCN(Cc2cn(CC)nc2C)CC1 | ? | i | ? | ? | ? | 21µM*
CCn1nnc2cc(C(=O)Nc3cccc(C)c3C)ccc21 | · | ? | 10µM* | 15µM* | · | ?
CN(C)C(=O)CCc1ccc2c3c([nH]c2c1)[C@]1(C)[C@@H](C(=O)N2CCOCC2)C[C@H](CC(=O)NCc2cccc(C(F)(F)F)c2)C(=O)N1CC3 | -1% | i | 16µM* | ? | -1% | i
O=[N+]([O-])c1cccc(C=NN=C2c3ccccc3-c3ccccc32)c1 | -2% | 21µM* | -16% | -14% | 14% | i
Cc1cc(S(=O)(=O)n2[nH]c(=O)c(CCO)c2C)c(Cl)cc1Cl | 0% | · | 16µM* | ? | 1% | ·
Cc1cc(OCC(=O)Nc2ccccc2N2CCOCC2)c(C(C)C)cc1Cl | -4% | ? | 16µM* | 15µM* | -22% | ?
CCc1nc2c(OCc3ccc(Cl)cc3)cccn2c1N(C)C(=O)C1CC1 | 0% | i | ? | ? | 2% | i
COc1ccc(CNC(=S)N/N=C(\C)c2ccc(OC)cc2)cc1 | -14% | i | 12µM* | 5.2µM* | ? | i
CCOC(=O)c1ccc(O)c(-n2cc3c(c2-c2ccccc2)c(=O)n(C)c(=O)n3C)c1 | 1% | i | ? | 15µM* | -2% | i
COc1ccc(C2CC(=O)c3c(O)cc(O[C@H]4OC(COC5OC(C)C(O)C(O)[C@@H]5O)C(O)C(O)C4O)cc3O2)cc1O (stereo not given in full) | · | · | 15% | 1% | · | ·
CC(C)Cc1nnc(NC(=O)C23CC4CC(CC(C4)C2)C3)s1 | 0% | i | ? | 18µM* | 1% | i
Cc1cc(NC(=O)c2coc(=O)c(Br)c2)ccc1C(C)C | ? | i | 0.52µM* | 1.8µM* | 21µM* | i
CC[C@H](CC[C@@H](C)[C@H]1CC[C@H]2[C@@H]3CC=C4C[C@@H](O)CC[C@]4(C)[C@H]3CC[C@]12C)C(C)C | · | · | 7% | 4% | · | ·
COc1ccc(CNc2nc3ccccc3n2CCN2CCCCC2)c(OC)c1 | -13% | 18µM* | 18µM* | 23µM* | -25% | i
CC(=O)Nc1ccccc1 | 15% | i | -8% | 2% | 16% | i
CCc1cc2c(=O)n(Cc3ccco3)c(SCc3c(C)noc3C)nc2s1 | ? | 2.9µM* | 5.8µM* | 2.9µM* | 15µM* | 5.8µM*
SMILES | HT1080NT lethal | KB-V1 cytotox | TDP1 cell CPT | DT40 TDP1 no CPT | HT1080 IDH1KD tx | KB-3-1 cytotox
Cc1cccc(CSCCNC(=O)Nc2ccccc2)c1 | 2% | i | -20% | ? | 1% | i
Cc1cc(/C=C2\NC(=S)N(C)C2=O)ccc1N1CCCC1 | 8% | i | ? | ? | 8% | i
O=C(N/N=C/c1c(Cl)cccc1Cl)c1ccc(F)cc1 | 18% | i | -10% | -17% | -2% | i
COc1ccc(C(=O)NCCCN2CCCC2=O)cc1 | 16% | i | -3% | -2% | 6% | i
Nc1ccccc1C(=O)NCC1(c2ccccc2)CCCC1 | -2% | i | ? | ? | -11% | i
Cc1ccc2nc(CN3CCN(S(=O)(=O)c4ccccc4)CC3)oc2c1 | · | i | -26% | -24% | · | i
Cc1ccc(C(=O)Nc2cccc(NC(=O)c3cccs3)c2)c(C)c1 | -7% | ? | -67% | 16µM* | -7% | i
Cn1c(=O)c2c(-c3ccccc3)n(-c3cccc(Br)c3)cc2n(C)c1=O | -11% | i | 9.2µM* | 8.2µM* | 1% | i
O=C1CC(c2ccccc2)Sc2ccccc2N1 (stereo not given) | -4% | i | 13µM* | 10µM* | -8% | i
CCN(c1ccccc1)S(=O)(=O)c1ccc(C(=O)NCCc2ccc(S(N)(=O)=O)cc2)cc1 | -28% | i | 23µM* | ? | -11% | i

Source: PubChem BioAssay (National Center for Advancing Translational Sciences (NCATS))
